Active and inactive are the calls of the source. The calls were made as follows: active = hit-call score of the fitted dose curve at least 0.9, where 1 is the maximum; inactive = score below 0.9.
read-out: Cytochrome P450 (CYP1A1), CYP1A1 (gene 1543); assay: LTEA_HepaRG_CYP1A1: Life Technologies and Expression Analysis (LTEA) Assay for Cytochrome P450 (CYP1A1) using HepaRG (AID 2283454); conditions: mRNA level, 48 h; actives raise or lower the signal
In short: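 Using HepaRG cultures with 0.5% DMSO as vehicle, eight-concentration exposures (max 100 uM) lasted 48 h. Transcript levels were measured by TaqMan qRT-PCR and normalized to ACTB, GAPDH and POLR2A.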

| SMILES | outcome | AC50 |
| --- | --- | --- |
| CCCCCCCCO | inactive |  |
| CC(=O)c1ccc2c(c1)[C@H](NC(=O)c1ccc(F)cc1)[C@@H](O)C(C)(C)O2 | inactive |  |
| CC1(C)C(=O)N(Br)C(=O)N1Br |  | 36.8 µM (active) |
| CCNc1ccccc1 |  | 9.94 µM (active) |
| COc1ccc(/C=C/S(=O)(=O)NC(=O)c2ccc(C)cc2Cl)cc1 |  | 50 µM (active) |
| CC(C)CCO | inactive |  |
| O=C(O)CCN(C1(C(=O)NO)CCCC1)S(=O)(=O)c1ccc(Oc2ccc(F)cc2)cc1 |  | 67.5 µM (active) |
| C=CC(=C)CCC=C(C)C |  | 35 µM (active) |
| CC(O)CN(CCN(CC(C)O)CC(C)O)CC(C)O (stereo not drawn) |  | 50 µM (active) |
| CCCN(C1CCN(C(=O)C2CCNCC2)CC1)[C@@H]1CCc2ccc(OC)cc2C1 | inactive |  |
| CCc1cc(SCc2sc(-c3ccc(C(F)(F)F)cc3)nc2CN2CCN(c3ccc(OC)cc3)CC2)ccc1OCC(=O)O |  | 7.69 µM (active) |
| CCOc1cccc(-n2cc(C(=O)N3CCN(c4cc(C(=O)O)c5ccccc5c4)CC3)nc2-c2ccc(C)cc2)c1 |  | 12.3 µM (active) |
| O=C(O)CC(O)C(=O)O (stereo not drawn) |  | 77.9 µM (active) |
| O=C(O)c1cc(N=Nc2ccc(S(=O)(=O)Nc3ccccn3)cc2)ccc1O |  | 35.8 µM (active) |
| C[C@](N)(Cc1ccc(O)c(O)c1)C(=O)O |  | 71.6 µM (active) |
| On1ccccc1=S | inactive |  |
| Cn1c(=O)c2c(ncn2C)n(C)c1=O |  | 50 µM (active) |
| O=C(OC[C@H]1O[C@@H](OC(=O)c2cc(O)c(O)c(OC(=O)c3cc(O)c(O)c(O)c3)c2)[C@H](OC(=O)c2cc(O)c(O)c(OC(=O)c3cc(O)c(O)c(O)c3)c2)[C@@H](OC(=O)c2cc(O)c(O)c(OC(=O)c3cc(O)c(O)c(O)c3)c2)[C@@H]1OC(=O)c1cc(O)c(O)c(OC(=O)c2cc(O)c(O)c(O)c2)c1)c1cc(O)c(O)c(OC(=O)c2cc(O)c(O)c(O)c2)c1 |  | 9.36 µM (active) |

Reference: PubChem BioAssay (EPA / NIEHS)
